# Measurements as given in PubChem BioAssay AID2172 (The Scripps Research Institute Molecular Screening Center, 2009).
# Some of the results follow. Values without a mark were called inactive. No rule for the calls is given here.
# Assay: compounds displacing fluorescent intercalator from DNA, dose response, counter-screen for HCV NS3 helicase inhibitor project, biochemical, fluorescence (AID 2172)
# Details: fluorescent intercalator displacement from DNA
compound,measurement,value
COc1ccc(N2C(=O)/C(=C/c3ccco3)C(=O)NC2=S)cc1,IC50,28.9 µM
